The source of these data is PubChem BioAssay AID651658 (Broad Institute, 2012).

Screen size: about 340,000 compounds; about 5,100 (1.5%) were called active. The sample holds actives, similar compounds and a random draw of the others, so the mix is not that of the screen. Values without a mark were called inactive.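 The calls were made as follows: active = mean Tm shift, scaled 0 neutral to 100 positive control, at about 1.3% or above, every replicate too (limit read from the data); inconclusive = no clear call, values can overlap the other calls; inactive = the rest.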

In this assay the target is Fibroblast growth factor 22 (Homo sapiens) (UniProt Q9HCT0). Briefly: binders of human FGF22 protein, primary screen, FGF22 synaptogenesis inhibitor project, biophysical, thermal shift, single point (AID 651658). Particulars: recombinant FGF22 thermal shift, SYPRO orange fluorescence; at 9.99 µM; stronger effect = higher value; percent of sucrose octasulfate shift, DMSO zero.
Chain of Fibroblast growth factor 22 (Homo sapiens) (Q9HCT0 whole entry, looked up): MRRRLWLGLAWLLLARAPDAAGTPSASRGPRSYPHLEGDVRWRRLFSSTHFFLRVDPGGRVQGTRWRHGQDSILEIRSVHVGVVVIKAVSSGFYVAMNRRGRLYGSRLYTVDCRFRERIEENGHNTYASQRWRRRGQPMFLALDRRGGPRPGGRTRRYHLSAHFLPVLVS
In the case of `Cc1ccc(S(=O)(=O)N(C)C[C@@H]2Oc3c(NC(=O)C4CC4)cccc3C(=O)N([C@H](C)CO)C[C@@H]2C)cc1`, the activity (Tm shift, normalised) was 0.051%.

In the case of `O=C(CSCc1ccc([N+](=O)[O-])cc1)Nc1cccc(C(=O)Nc2ccccc2C(=O)O)c1`, the activity (Tm shift, normalised) is -0.059%.

As for `COc1ccc(S(=O)(=O)N2CC[C@@H]3[C@H](CO)Nc4ccc(C#Cc5cccc(OC)c5)cc4[C@@H]32)cc1`, the activity (Tm shift, normalised) was 0.013%. Under `Cc1cccc(-n2cnc(C(=O)NNC(=S)Nc3ccccc3)c2)n1` stands 0.832%.

As to `Cn1cncc1COC(=O)c1ccc(Cl)cc1`, the activity (Tm shift, normalised) is 0.094%. Under `CN(C)C(=O)c1ccc(-c2ccc([C@@H]3[C@@H](CO)N4CCCCN(CC5CC5)C[C@H]34)cc2)cc1` stands -0.109%. Then `COc1cccc(S(=O)(=O)N2C[C@@H](O)COC[C@H]3O[C@@H](CC(=O)N4CCOCC4)CC[C@@H]32)c1`, with -0.291%; and `CN(C)C(=O)C[C@@H]1CC[C@H]2[C@@H](COC[C@H](O)CN2C(=O)c2ccncc2)O1`, with -0.192%. As for `C[C@H](CO)N1C[C@H](C)[C@H](CN(C)C(=O)Cc2ccccn2)Oc2ncc(-c3cncnc3)cc2C1=O`, the activity (Tm shift, normalised) is -0.28%. Then `CC(=O)Nc1ccc(S(=O)(=O)N(CCc2ccccc2)CC(=O)N/N=C/c2ccc(C(=O)O)cc2)cc1`, with 1.76% (active). For the compound `COc1ccc(-c2ccc3c(n2)CCCN3S(=O)(=O)c2ccc(C)cc2)cc1`, the activity (Tm shift, normalised) is 48.4% (active). Under `Cc1cccc(-c2ccc([C@@H]3[C@@H](CO)N4CCCCN(S(=O)(=O)c5cccs5)C[C@H]34)cc2)c1` stands -0.206%. In the case of `C[C@@H]1CN([C@@H](C)CO)C(=O)CCCn2cc(nn2)CO[C@@H]1CN(C)S(=O)(=O)c1ccccc1C#N`, the activity (Tm shift, normalised) was -0.156%. `C[C@H]1CN([C@@H](C)CO)C(=O)Cc2cc(NC(=O)Cc3cn(C)c4ccccc34)ccc2O[C@@H]1CN(C)Cc1ccccc1`: the activity (Tm shift, normalised) was 1.38% (active).

Regarding `C[C@H]1CN([C@@H](C)CO)S(=O)(=O)c2ccc(C#Cc3cccnc3)cc2O[C@H]1CN(C)C(=O)CN(C)C`, the activity (Tm shift, normalised) is -0.747%.

For the compound `O=c1cnnc(Nc2ccccc2F)[nH]1`, the activity (Tm shift, normalised) is 43.4% (active).

Take `Cc1ccccc1NC(=O)NC1(C(=O)N2CCCC2)CCCCC1`: the activity (Tm shift, normalised) was 43.5% (active).

Consider `O=C(NCCc1c[nH]c2ccccc12)c1cc2ccccc2oc1=O`, for which the activity (Tm shift, normalised) was 0.185%. Take `CN1C(=O)c2cc(NC(=O)c3cccc(F)c3)ccc2OC[C@@H]2O[C@H](CC(=O)N3CCc4ccccc4C3)CC[C@@H]21`: the activity (Tm shift, normalised) is 1.53% (active).

In the case of `CN(C)CC(=O)N[C@H]1CC[C@@H](CCNC(=O)C2CCCC2)O[C@@H]1CO`, the activity (Tm shift, normalised) was 0.021%. Then `O=C(NCCO)c1cccc(-c2cccc3nccn23)c1`, with -0.228%; and `COc1ccccc1C(=O)Nc1ccc(Nc2ccccc2)cc1`, with -0.034%. `C[C@@H]1CCCCO[C@@H](CN(C)Cc2ccncc2)[C@H](C)CN([C@H](C)CO)C(=O)c2cc(NC(=O)Cc3ccccc3)ccc2O1`: the activity (Tm shift, normalised) is 25.7% (active). Then `O=C(C[C@H]1C[C@@H]2c3cc(NS(=O)(=O)c4ccc(F)cc4)ccc3O[C@@H]2[C@@H](CO)O1)NCc1cccc(F)c1`, with -0.007%; and `CC=Cc1ccc2n(c1=O)C[C@H]1[C@H](CO)[C@@H](C(=O)NCCc3cn(C)cn3)[C@@H]2N1C(=O)CC` (mixture of isomers), with -0.32%; and `Cc1c(-c2ccccc2)n[nH]c1C(=O)N=Nc1c(O)[nH]c2ccccc12`, with 0.025%.

As to `O=C(Nc1cc(F)ccc1F)N[C@@H]1C=C[C@@H](CC(=O)N2CCc3ccccc3C2)O[C@@H]1CO`, the activity (Tm shift, normalised) is -0.137%. For the compound `CN(C)CC(=O)Nc1ccc2c(c1)[C@H]1C[C@H](CC(=O)NCc3ccccn3)O[C@@H](CO)[C@H]1O2`, the activity (Tm shift, normalised) is -0.026%. Then `CC(=O)Nc1ccc(/C=N/Nc2ccc(C(=O)c3c(C)cc4ccccn34)cc2[N+](=O)[O-])cc1`, with -0.063%; and `C[C@@H]1CCCCO[C@H](CN(C)S(=O)(=O)c2ccc(Cl)cc2)[C@H](C)CN([C@@H](C)CO)C(=O)c2cc(NS(=O)(=O)c3cn(C)cn3)ccc2O1`, with -0.295%. Under `COc1cc(NC(=O)c2ccc3c(c2)OCO3)ccc1NC(=O)c1cccs1` stands 1.67% (active); under `C[C@H]1CN([C@@H](C)CO)C(=O)c2cc(NC(=O)Nc3ccccc3)ccc2O[C@H]1CN(C)C(=O)Nc1ccc(F)cc1`, 0.055%; under `O=C(C[C@H]1C[C@H]2c3cc(NC(=O)CC4CC4)ccc3O[C@H]2[C@H](CO)O1)NCc1ccccc1`, 0.206%.

Regarding `COc1ccc2c3c(n(C)c2c1)[C@@H](CO)NCC31CCN(CC2CCCC2)CC1`, the activity (Tm shift, normalised) is -0.076%. As to `CC(C)N1C(=O)[C@@]2(Cc3ccccc31)c1ccccc1C(=O)N(C1CCCCC1)[C@H]2c1ccc(CO)cc1`, the activity (Tm shift, normalised) is -0.066%. Under `COC(=O)c1ccc(NC(=S)Nc2cccc(C)n2)cc1` stands 42.2%; under `O=C(c1ccncc1)N1C[C@@H]2[C@H](c3ccccc31)[C@H](CO)N2C(=O)c1ccncc1`, 1.08%.

As for `COCC(=O)N1[C@H](CO)[C@@H](c2ccccc2)C12CN(Cc1cc(F)ccc1F)C2`, the activity (Tm shift, normalised) is -0.224%. Then `COc1ccc(-c2cc(=O)oc3cc(OCC(=O)N[C@@H](Cc4c[nH]c5ccccc45)C(=O)O)ccc23)cc1`, with 2.9% (active); and `C/C=C/c1ccc(OCC(O)CN2CCCCCCC2)c(OC)c1` (configuration not stated), with 0.015%; and `CC(=O)Nc1ccccc1-c1cn(CC(=O)N2CCOCC2)nn1`, with -0.164%. Under `C[C@@H]1CCCCO[C@@H](CN(C)Cc2ccc(C(=O)O)cc2)[C@@H](C)CN([C@@H](C)CO)C(=O)c2cc(NC(=O)Nc3ccc(C(F)(F)F)cc3)ccc2O1` stands 10.4% (active); under `CN1C(=O)c2cc(NC(=O)c3ccc4c(c3)OCO4)ccc2OC[C@@H]2O[C@H](CC(=O)O)CC[C@H]21`, 0.218%. As to `CC(C)NC(=O)Nc1ccc2c(c1)C(=O)N([C@H](C)CO)C[C@@H](C)[C@@H](CN(C)Cc1ccncc1)O2`, the activity (Tm shift, normalised) was 0.001%.

On to `c1ccc2cc3[nH]c(CN4CCCCC4)nc3cc2c1`, for which the activity (Tm shift, normalised) was -0.01%. Then `CCCNC(=O)C[C@@H]1C[C@H]2c3cc(NC(=O)Nc4ccccc4F)ccc3O[C@H]2[C@H](CO)O1`, with -0.607%. Then `Cn1c(SCC(=O)Nc2nccs2)nnc1-c1cccnc1`, with -0.089%.

`COc1cccc(CNC(=O)C[C@@H]2C=C[C@@H](NC(=O)C3CCC3)[C@@H](CO)O2)c1`: the activity (Tm shift, normalised) is 0.068%.

Take `NS(=O)(=O)c1ccc2nc(NC(=O)C3=COCCO3)sc2c1`: the activity (Tm shift, normalised) was -0.051%. Under `C[C@H](CO)N1C[C@H](C)[C@H](CN(C)S(=O)(=O)c2ccccc2C#N)OCc2cn(nn2)CCCC1=O` stands -0.183%; under `C[C@H](CO)N1C[C@H](C)[C@H](CN(C)CC2CCCC2)Oc2ncc(Br)cc2C1=O`, -0.016%; under `O=C(Cn1c(N2CCN(C/C=C/c3ccccc3)CC2)nc2ccccc21)c1ccccc1`, 44% (active). Under `CC(=O)Oc1ccc2c(=O)oc(-c3ccc([N+](=O)[O-])cc3)nc2c1` stands -0.034%; under `CCN(CC)S(=O)(=O)c1ccc(N2CCCC2)c(NS(=O)(=O)c2cccs2)c1`, -0.637%; under `N#CCC(=O)NC1CCC(CC2CCC(NC(=O)CC#N)CC2)CC1` (configuration not stated), -0.185%. Then `CN1C(=O)c2cc(NC(=O)c3ccccc3)ccc2OC[C@H]2O[C@@H](CC(=O)O)CC[C@@H]21`, with -0.04%. For `CCCNCc1cc(OCC)c(OCC(=O)Nc2ccccc2)cc1Br`, the activity (Tm shift, normalised) is 44% (active). Regarding `O=S(=O)(c1ccccc1)c1nc(-c2ccccc2)oc1NCCCN1CCOCC1`, the activity (Tm shift, normalised) was 0.296%. Then `O=C(COC(=O)/C=C/c1ccc(Cl)cc1)NC1CCS(=O)(=O)C1` (configuration not stated), with 0.02%. Under `Cn1cc(Cl)c(C(=O)NNC(=S)Nc2cccc(Cl)c2)n1` stands 44.2% (active); under `C[C@H]1CN([C@@H](C)CO)C(=O)Cc2cc(NC(=O)Cc3cn(C)c4ccccc34)ccc2O[C@H]1CN(C)Cc1ccccc1`, 1.01%. Under `CN1C(=O)c2cc(NC(=O)c3ccc(F)cc3)ccc2OC[C@H]2O[C@H](CC(=O)N3CCOCC3)CC[C@@H]21` stands -0.26%.

Turning to `COc1cccc(S(=O)(=O)N[C@H]2C=C[C@H](CC(=O)NCc3ccc(Cl)cc3)O[C@@H]2CO)c1`, the activity (Tm shift, normalised) was 0.005%. Then `Cc1ccc(C(=O)Nc2nc3ccc(Cl)cc3s2)o1`, with 0.029%. Under `CCOC(=O)c1c(NC(=S)NC(=O)/C=C/c2cccs2)sc(C)c1C` stands 0.207%.

For `C[C@H]1CN([C@@H](C)CO)S(=O)(=O)c2ccc(Br)cc2O[C@H]1CN(C)Cc1ccccn1`, the activity (Tm shift, normalised) was -0.079%. Then `CC(C)CC#Cc1cnc2c(c1)C(=O)N([C@H](C)CO)C[C@H](C)[C@@H](CN(C)Cc1ccccc1)O2`, with 0.063%; and `Cc1ccc(CN2CCN(Cc3cn(C)nc3-c3ccccc3)CC2CCO)o1` (configuration not stated), with -0.412%; and `O=C(NCC[C@H]1CC[C@@H](NC(=O)C2CCCC2)[C@@H](CO)O1)c1cc(Cl)cc(Cl)c1`, with 0.127%. Then `O=C(CNC1CCCCC1)NCC1(c2ccccc2)CCCC1`, with 43% (active). As to `C[C@H](CO)N1C[C@H](C)[C@@H](CN(C)C(=O)c2cnccn2)Oc2ncc(-c3ccccc3F)cc2C1=O`, the activity (Tm shift, normalised) was -0.163%. Under `C[C@@H]1CN([C@H](C)CO)C(=O)c2c(c3ccccc3n2C)-c2ccccc2CO[C@H]1CN(C)Cc1ccc(F)cc1` stands 0.453%; under `C[C@@H]1CCCCO[C@H](CN(C)S(=O)(=O)c2ccccc2)[C@@H](C)CN([C@@H](C)CO)C(=O)c2cc(NS(=O)(=O)c3ccccc3)ccc2O1`, -0.644%; under `Cc1ccc(S(=O)(=O)Nc2nc(C)cc(N/N=C/c3ccc(O)cc3)n2)cc1`, 43.2% (active). On to `COc1ccc(NC(=O)CSc2nnc(Cc3ccccc3)c(=O)n2N)cc1`, for which the activity (Tm shift, normalised) was -0.143%. `Cc1ccc(C2=Nc3c(ccc4ccccc34)C(c3ccncc3)=NN2)cc1`: the activity (Tm shift, normalised) is 44% (active).

`Cc1ccc(NC(=O)Cn2cnc3c(OCc4ccccc4)ncnc32)cc1C`: the activity (Tm shift, normalised) is 0.021%.
